From PubChem BioAssay AID1031 (Columbia University Molecular Screening Center, 2008) come the findings set out here.

The list shows a part of the results. Values without a mark were called inactive. No rule for the calls is given here.

The target of this assay is Tyrosine-protein phosphatase non-receptor type 22 (Homo sapiens) (UniProt Q9Y2R2). The experiment in a line: LYP phosphatase activation, single-dose recheck – biochemical, DiFMUP fluorescence, single concentration, confirmation (AID 1031). Particulars: Recombinant LYP, at 2 µM, active compounds read high, zero set by plate's median compound well.
Tyrosine-protein phosphatase non-receptor type 22 (Homo sapiens), sequence (Q9Y2R2 whole entry, looked up): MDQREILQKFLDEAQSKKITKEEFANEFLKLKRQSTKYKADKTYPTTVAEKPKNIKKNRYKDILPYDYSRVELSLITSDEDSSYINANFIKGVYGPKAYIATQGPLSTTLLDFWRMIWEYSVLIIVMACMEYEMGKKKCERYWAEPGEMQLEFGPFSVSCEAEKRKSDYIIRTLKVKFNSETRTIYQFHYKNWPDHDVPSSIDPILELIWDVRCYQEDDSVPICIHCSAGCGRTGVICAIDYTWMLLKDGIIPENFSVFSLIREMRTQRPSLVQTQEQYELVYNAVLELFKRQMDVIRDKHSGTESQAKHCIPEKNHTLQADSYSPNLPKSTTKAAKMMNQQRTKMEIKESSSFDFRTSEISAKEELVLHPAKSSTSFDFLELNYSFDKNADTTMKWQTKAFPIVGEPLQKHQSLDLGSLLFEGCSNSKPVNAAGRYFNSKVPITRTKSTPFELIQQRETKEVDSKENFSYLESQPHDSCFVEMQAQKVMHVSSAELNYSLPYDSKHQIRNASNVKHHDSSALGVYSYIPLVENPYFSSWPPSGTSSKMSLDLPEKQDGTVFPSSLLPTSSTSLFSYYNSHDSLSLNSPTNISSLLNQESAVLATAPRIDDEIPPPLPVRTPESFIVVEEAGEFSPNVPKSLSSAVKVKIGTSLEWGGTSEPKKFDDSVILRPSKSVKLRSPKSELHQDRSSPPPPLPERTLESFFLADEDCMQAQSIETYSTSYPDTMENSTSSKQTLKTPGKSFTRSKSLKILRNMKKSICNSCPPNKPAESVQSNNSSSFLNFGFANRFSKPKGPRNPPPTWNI

Regarding `N#CCCn1ncc2ccccc21`, the activation is 5.5%.
For `Cc1ccccc1NC(=O)c1cc(S(=O)(=O)N2CCOCC2)cs1`, the activation was -3.6%.
